Common to all, as to assay: DAPPL (digital affinity profiling via proximity ligation, sequencing); 10 mM Tris-HCl pH 7.5, 50 mM NaCl, 1 mM DTT, 4% glycerol, room temperature, 30 min; GST-TFs on glutathione beads, 16-mer random dsDNA library, 0.1% formaldehyde crosslink after washing; high values mean tight binding
Experiment [1] concerns the target T1, FEV (Homo sapiens, UniProt Q99581 1-238).
T1 sequence: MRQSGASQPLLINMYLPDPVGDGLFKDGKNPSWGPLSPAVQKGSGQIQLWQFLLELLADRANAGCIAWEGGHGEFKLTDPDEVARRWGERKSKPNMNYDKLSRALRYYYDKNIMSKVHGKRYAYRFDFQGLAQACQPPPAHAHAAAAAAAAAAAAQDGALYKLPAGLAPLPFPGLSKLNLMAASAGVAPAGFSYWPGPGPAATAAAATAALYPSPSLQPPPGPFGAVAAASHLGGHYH
The note with it: protein: recombinant; tags: N-terminal GST; dsDNA, one strand shown. The method in brief: (§1)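 Human transcription factors were made in yeast as GST fusions, captured on glutathione beads and barcoded with DNA. With a tag-only sample included, the pool was incubated with 200 nmole of a random double-stranded 16-mer DNA library in Tris/NaCl/DTT/glycerol buffer at room temperature for 30 min, then crosslinked with 0.1% formaldehyde after washing, ligated by proximity, amplified and sequenced. For binding signal, each hexamer's read frequency for a factor is divided by its frequency for the tag-only sample.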

For experiment [2], the target named is ETV5 (Homo sapiens, UniProt P41161 1-510). As to conditions: protein: recombinant; tags: N-terminal GST; dsDNA, one strand shown. The method in brief:
as §1

For experiment [3], the target named is HSF1 (Homo sapiens, UniProt Q00613 1-529). The note with it: protein: recombinant; tags: N-terminal GST; chain copies: 3; dsDNA, one strand shown. The method in brief: as §1
Sequence of HSF1 (Q00613 whole entry): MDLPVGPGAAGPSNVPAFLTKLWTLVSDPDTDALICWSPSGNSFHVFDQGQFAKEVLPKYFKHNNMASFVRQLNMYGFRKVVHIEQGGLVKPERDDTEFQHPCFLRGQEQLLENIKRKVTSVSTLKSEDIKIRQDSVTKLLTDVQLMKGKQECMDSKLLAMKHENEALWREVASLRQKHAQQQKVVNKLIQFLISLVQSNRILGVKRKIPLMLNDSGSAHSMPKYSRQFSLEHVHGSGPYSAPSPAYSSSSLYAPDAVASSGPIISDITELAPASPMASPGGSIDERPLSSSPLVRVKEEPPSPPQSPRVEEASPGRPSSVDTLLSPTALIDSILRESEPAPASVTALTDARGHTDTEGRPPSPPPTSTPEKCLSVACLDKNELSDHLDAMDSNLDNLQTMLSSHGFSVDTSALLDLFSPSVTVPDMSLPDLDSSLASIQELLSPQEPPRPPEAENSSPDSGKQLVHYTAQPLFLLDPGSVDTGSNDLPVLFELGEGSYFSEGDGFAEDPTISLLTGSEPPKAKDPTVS
In experiment [4] the target is T2, SPIC (Homo sapiens, UniProt Q8N5J4 1-248).
T2 sequence: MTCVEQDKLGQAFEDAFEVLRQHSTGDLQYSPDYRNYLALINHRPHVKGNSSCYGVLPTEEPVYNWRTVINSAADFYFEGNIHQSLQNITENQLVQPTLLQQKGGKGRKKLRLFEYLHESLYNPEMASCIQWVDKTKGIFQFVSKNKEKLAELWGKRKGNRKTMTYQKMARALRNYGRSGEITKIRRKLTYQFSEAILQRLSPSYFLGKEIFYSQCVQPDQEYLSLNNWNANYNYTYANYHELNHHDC
The note with it: protein: recombinant; tags: N-terminal GST; dsDNA, one strand shown. The method in brief: as §1

The target in experiment [5] is ELF4 (Homo sapiens, UniProt Q99607 1-663). As to conditions: protein: recombinant; tags: N-terminal GST; dsDNA, one strand shown. The method in brief: as §1
Sequence of ELF4 (Q99607 whole entry): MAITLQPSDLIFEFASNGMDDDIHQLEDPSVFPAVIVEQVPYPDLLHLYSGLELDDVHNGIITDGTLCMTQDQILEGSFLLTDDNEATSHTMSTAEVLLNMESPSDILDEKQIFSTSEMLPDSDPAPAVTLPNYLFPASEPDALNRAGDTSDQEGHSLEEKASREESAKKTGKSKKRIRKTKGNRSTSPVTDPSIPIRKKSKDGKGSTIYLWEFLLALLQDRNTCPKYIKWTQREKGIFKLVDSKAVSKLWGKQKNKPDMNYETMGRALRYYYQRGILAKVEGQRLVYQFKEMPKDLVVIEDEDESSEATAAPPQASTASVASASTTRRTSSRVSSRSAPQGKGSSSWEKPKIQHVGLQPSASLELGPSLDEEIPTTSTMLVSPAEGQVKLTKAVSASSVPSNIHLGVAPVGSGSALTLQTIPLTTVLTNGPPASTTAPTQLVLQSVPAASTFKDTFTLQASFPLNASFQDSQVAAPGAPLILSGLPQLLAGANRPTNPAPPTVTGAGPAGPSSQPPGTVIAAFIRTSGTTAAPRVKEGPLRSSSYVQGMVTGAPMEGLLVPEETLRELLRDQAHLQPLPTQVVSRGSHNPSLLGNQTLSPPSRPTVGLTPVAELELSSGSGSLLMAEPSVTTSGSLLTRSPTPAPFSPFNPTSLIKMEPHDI
The target of experiment [6] is T3, ELK4 (Homo sapiens, UniProt P28324-2 1-405).
T3 sequence: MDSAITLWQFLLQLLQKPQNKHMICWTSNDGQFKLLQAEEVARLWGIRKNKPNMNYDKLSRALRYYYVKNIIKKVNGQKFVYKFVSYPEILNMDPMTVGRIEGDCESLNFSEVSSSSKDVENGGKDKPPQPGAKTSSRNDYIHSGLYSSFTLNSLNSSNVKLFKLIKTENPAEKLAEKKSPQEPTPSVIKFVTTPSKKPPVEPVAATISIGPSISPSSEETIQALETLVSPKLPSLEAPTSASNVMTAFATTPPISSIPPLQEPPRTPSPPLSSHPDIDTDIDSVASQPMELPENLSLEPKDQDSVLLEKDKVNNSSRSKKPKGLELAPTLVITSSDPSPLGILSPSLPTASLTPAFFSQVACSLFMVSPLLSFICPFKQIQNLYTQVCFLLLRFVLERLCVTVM
The note with it: protein: recombinant; tags: N-terminal GST; dsDNA, one strand shown. The method in brief: as §1

Experiment [7] has as its target T4, ETV2 (Homo sapiens, UniProt O00321 1-342).
T4 sequence: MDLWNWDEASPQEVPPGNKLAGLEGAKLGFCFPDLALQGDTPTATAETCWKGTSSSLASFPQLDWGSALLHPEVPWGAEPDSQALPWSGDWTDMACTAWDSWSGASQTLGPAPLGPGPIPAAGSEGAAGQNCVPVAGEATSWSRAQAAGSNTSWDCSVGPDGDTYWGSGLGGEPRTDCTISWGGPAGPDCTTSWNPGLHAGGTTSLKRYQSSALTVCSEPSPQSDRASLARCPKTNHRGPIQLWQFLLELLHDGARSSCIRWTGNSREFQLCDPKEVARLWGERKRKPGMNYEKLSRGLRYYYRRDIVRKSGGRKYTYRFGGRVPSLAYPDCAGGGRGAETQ
The note with it: protein: recombinant; tags: N-terminal GST; dsDNA, one strand shown. The method, boiled down: as §1

Experiment [8] has as its target T5, ELF3 (Homo sapiens, UniProt P78545 1-371).
T5 sequence: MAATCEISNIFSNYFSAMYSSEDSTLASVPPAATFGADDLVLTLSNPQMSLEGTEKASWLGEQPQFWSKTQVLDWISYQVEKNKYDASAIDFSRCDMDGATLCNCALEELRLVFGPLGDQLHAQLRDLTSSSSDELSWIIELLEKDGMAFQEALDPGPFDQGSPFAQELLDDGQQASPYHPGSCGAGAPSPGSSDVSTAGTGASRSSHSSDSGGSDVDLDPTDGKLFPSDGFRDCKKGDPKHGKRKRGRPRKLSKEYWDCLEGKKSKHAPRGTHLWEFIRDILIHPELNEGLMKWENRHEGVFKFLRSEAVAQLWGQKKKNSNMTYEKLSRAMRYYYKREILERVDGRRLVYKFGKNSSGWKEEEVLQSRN
The note with it: protein: recombinant; tags: N-terminal GST; dsDNA, one strand shown. The method in brief: as §1

Experiment [9] has as its target CRX (Homo sapiens, UniProt O43186 1-299). As to conditions: protein: recombinant; tags: N-terminal GST; dsDNA, one strand shown. The method in brief: as §1
The target in experiment [10] is ETV1 (Homo sapiens, UniProt P50549 1-477). The note with it: protein: recombinant; tags: N-terminal GST; dsDNA, one strand shown. The method, boiled down: as §1
Sequence of ETV1 (P50549 whole entry): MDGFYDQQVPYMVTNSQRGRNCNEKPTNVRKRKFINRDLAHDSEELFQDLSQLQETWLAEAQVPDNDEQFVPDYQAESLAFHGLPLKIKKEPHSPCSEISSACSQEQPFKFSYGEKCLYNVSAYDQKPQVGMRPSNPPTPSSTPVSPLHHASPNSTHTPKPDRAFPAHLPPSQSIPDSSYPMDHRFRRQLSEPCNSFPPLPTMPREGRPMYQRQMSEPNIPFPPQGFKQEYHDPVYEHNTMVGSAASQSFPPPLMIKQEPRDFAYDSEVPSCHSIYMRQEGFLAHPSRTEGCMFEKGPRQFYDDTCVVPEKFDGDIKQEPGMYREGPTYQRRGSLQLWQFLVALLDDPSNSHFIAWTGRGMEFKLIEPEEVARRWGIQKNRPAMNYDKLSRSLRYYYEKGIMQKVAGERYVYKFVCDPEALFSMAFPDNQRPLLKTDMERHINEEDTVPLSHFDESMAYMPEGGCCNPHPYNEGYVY
For experiment [11], the target named is T6, ERF (Homo sapiens, UniProt P50548 1-548).
T6 sequence: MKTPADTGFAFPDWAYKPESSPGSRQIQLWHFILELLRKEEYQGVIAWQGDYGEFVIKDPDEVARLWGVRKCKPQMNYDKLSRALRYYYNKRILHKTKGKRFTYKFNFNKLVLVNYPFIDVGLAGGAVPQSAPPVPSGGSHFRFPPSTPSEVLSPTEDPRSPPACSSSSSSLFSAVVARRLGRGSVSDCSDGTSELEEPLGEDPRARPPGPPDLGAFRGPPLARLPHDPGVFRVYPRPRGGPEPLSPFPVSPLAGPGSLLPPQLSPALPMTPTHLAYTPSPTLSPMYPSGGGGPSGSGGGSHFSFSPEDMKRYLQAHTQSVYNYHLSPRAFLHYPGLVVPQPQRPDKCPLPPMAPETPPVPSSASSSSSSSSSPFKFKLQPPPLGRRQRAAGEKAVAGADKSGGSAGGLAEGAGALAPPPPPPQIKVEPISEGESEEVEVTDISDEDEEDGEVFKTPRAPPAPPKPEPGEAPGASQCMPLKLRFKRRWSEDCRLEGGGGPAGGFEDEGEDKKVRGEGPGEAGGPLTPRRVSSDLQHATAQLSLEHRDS
The note with it: protein: recombinant; tags: N-terminal GST; dsDNA, one strand shown. The method, boiled down: as §1

Experiment [12] concerns the target T7, ETV3L (Homo sapiens, UniProt Q6ZN32 1-361).
T7 sequence: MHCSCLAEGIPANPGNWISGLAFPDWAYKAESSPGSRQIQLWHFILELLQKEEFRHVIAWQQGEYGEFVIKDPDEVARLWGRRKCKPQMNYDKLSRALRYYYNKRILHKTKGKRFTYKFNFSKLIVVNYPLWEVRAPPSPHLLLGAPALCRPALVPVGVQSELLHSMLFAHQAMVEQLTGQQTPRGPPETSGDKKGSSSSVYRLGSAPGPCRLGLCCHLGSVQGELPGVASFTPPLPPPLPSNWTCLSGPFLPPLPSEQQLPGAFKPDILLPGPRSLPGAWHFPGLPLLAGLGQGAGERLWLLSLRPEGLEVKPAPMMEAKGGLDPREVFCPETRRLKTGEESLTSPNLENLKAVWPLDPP
As to conditions: protein: recombinant; tags: N-terminal GST; dsDNA, one strand shown. The method in brief: as §1

Experiment [13] has as its target T8, ETS2 (Homo sapiens, UniProt P15036 1-469).
T8 sequence: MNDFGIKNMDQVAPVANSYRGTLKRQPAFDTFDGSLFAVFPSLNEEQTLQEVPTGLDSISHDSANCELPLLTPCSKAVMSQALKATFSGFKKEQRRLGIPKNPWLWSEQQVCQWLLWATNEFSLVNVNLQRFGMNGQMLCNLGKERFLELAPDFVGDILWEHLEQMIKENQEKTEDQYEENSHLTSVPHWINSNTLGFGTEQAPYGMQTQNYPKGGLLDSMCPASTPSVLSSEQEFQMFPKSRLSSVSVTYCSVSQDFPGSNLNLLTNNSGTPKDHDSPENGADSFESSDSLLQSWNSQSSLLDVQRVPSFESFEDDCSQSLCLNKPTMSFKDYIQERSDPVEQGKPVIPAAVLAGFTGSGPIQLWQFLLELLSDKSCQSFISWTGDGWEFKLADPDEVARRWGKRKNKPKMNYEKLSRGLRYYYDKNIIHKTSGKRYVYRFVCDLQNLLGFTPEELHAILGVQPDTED
The note with it: protein: recombinant; tags: N-terminal GST; dsDNA, one strand shown. The method, boiled down: as §1

The target in experiment [14] is T9, SPDEF (Homo sapiens, UniProt O95238 1-335).
T9 sequence: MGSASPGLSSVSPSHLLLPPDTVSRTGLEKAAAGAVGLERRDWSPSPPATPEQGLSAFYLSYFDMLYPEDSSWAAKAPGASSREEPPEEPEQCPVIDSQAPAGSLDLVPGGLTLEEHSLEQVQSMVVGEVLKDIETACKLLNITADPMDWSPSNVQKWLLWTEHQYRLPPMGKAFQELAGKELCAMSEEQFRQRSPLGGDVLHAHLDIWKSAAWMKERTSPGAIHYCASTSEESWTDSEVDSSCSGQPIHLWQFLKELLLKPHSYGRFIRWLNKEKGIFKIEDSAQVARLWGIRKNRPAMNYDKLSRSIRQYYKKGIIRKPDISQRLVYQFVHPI
The note with it: protein: recombinant; tags: N-terminal GST; dsDNA, one strand shown. The method, boiled down: as §1

The target of experiment [15] is T10, ETV7 (Homo sapiens, UniProt Q9Y603 1-341).
T10 sequence: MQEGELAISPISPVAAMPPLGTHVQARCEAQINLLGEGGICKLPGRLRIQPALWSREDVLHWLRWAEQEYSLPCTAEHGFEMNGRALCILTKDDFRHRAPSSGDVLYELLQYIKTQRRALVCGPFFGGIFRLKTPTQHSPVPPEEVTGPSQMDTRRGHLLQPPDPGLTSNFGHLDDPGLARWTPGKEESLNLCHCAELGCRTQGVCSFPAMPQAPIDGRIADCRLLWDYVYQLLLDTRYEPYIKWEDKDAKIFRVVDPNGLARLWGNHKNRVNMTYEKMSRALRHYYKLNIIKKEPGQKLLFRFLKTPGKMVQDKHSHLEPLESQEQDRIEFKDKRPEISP
The note with it: protein: recombinant; tags: N-terminal GST; dsDNA, one strand shown. The method in brief:
as §1

In experiment [16] the target is T11, ELF5 (Homo sapiens, UniProt Q9UKW6-2 1-255).
T11 sequence: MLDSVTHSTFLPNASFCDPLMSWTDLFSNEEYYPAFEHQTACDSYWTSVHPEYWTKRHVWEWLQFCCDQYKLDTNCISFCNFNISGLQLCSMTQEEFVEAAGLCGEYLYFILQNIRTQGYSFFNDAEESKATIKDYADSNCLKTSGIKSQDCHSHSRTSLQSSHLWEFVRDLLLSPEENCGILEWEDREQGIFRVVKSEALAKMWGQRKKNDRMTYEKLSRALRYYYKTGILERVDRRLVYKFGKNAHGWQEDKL
The note with it: protein: recombinant; tags: N-terminal GST; dsDNA, one strand shown. The method, boiled down:
as §1

Experiment [17] has as its target T12, ETV3 (Homo sapiens, UniProt P41162-2 1-143).
T12 sequence: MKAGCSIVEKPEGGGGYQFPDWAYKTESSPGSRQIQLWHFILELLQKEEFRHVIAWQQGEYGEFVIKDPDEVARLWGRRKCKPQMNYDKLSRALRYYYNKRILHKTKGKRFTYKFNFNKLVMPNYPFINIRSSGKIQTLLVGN
The note with it: protein: recombinant; tags: N-terminal GST; dsDNA, one strand shown. The method in brief: as §1

Experiment [18] has as its target ETV6 (Homo sapiens, UniProt P41212 1-452). The note with it: protein: recombinant; tags: N-terminal GST; dsDNA, one strand shown. The method in brief: as §1

Here are results for one sequence from article PMC7862700, “An all-to-all approach to the identification of sequence-specific readers for epigenetic DNA modifications on cytosine”.

Sequence of CRX (O43186 whole entry): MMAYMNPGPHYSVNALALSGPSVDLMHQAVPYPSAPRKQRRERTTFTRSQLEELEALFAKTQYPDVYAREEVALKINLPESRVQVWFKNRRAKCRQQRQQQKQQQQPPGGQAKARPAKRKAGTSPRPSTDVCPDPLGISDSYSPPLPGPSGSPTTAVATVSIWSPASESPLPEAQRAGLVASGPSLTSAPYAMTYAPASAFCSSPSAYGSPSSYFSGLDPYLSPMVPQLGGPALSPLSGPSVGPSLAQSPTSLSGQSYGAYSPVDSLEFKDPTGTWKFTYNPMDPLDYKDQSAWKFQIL
Sequence of ETV6 (P41212 whole entry): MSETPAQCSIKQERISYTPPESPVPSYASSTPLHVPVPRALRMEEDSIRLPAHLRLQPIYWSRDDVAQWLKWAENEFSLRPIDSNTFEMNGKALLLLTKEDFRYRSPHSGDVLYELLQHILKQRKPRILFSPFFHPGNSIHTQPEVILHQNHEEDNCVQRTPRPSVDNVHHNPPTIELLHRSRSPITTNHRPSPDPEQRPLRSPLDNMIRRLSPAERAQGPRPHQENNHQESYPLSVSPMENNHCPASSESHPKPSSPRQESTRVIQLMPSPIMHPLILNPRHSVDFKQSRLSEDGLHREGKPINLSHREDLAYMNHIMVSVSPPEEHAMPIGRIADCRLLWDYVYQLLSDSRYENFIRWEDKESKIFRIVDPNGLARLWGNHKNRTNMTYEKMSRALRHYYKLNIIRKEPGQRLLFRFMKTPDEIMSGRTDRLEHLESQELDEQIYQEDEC
Sequence of ETV5 (P41161 whole entry): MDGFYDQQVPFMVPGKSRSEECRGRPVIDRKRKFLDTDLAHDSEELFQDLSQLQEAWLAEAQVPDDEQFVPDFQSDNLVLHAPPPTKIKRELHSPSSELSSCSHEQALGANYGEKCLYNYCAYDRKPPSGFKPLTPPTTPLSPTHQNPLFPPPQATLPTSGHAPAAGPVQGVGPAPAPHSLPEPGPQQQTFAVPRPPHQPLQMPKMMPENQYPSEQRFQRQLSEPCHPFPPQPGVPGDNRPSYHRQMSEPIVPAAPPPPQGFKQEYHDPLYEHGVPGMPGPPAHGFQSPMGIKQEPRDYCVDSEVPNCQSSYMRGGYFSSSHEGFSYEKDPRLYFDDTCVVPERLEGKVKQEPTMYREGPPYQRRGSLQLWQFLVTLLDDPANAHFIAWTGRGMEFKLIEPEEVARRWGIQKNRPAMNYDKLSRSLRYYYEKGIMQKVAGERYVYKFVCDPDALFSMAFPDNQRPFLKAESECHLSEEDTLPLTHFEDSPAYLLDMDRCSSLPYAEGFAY

Regarding AGGTCT, the binding signal is 1.11 fold enrichment (6-mer frequency, TF over GST control) in experiment [1]; 1.2 fold enrichment (6-mer frequency, TF over GST control) in experiment [2]; 1.09 fold enrichment (6-mer frequency, TF over GST control) in [3]; 1.13 fold enrichment (6-mer frequency, TF over GST control) in experiment [4]; 1.2 fold enrichment (6-mer frequency, TF over GST control) in [5]; 1.23 fold enrichment (6-mer frequency, TF over GST control) in experiment [6]. In addition, the binding signal in experiment [7] is 1.23 fold enrichment (6-mer frequency, TF over GST control); in experiment [8], 1.08 fold enrichment (6-mer frequency, TF over GST control); in [9], 1.21 fold enrichment (6-mer frequency, TF over GST control); in experiment [10], 1.16 fold enrichment (6-mer frequency, TF over GST control); in [11] it was 1.26 fold enrichment (6-mer frequency, TF over GST control); in experiment [12], 1.14 fold enrichment (6-mer frequency, TF over GST control). Moreover, the binding signal in experiment [13] is 1.2 fold enrichment (6-mer frequency, TF over GST control); in [14] it was 1.1 fold enrichment (6-mer frequency, TF over GST control); in experiment [15] it was 1.2 fold enrichment (6-mer frequency, TF over GST control); in experiment [16], 1.16 fold enrichment (6-mer frequency, TF over GST control); in [17] it was 1.11 fold enrichment (6-mer frequency, TF over GST control); in experiment [18] it was 1.07 fold enrichment (6-mer frequency, TF over GST control).
